The text below walks through data of PubChem BioAssay (EPA / NIEHS).

A short description of assay [1]: ATG_E_Box_CIS: Attagene CIS-FACTORIAL HepG2 Assay for human Enhancer Box (E-box) (AID 2282936). Conditions: HepG2 E-box cis-reporter transcription, actives raise or lower the signal. A digest of the protocol: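 Transiently transfected HepG2, endogenous TF-driven reporters, 24 h dosing. Readout: RT-PCR plus capillary electrophoresis of fluorescent reporter fragments. Gain or loss of signal fitted bidirectionally against DMSO baseline.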

Assay [2] is described as follows: ATG_M_61_CIS: Attagene CIS-FACTORIAL HepG2 Assay for M61 Transcription Factor (Internal Marker) (AID 2282937). Conditions: HepG2 Attagene CIS-FACTORIAL M61 internal marker reporter; actives raise or lower the signal. The procedure, abridged:
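Endogenous transcription factor activity in HepG2 is read through transiently transfected cis-element reporter units. After 24 h dosing, RNA undergoes reverse transcription, PCR and primer extension with 6-FAM before capillary electrophoresis; DMSO-referenced bidirectional fit.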

Assay [3] in a line: ATG_EGR_CIS: Attagene CIS-FACTORIAL HepG2 Assay for human Early Growth Response 1 (EGR1) (AID 2282938). The settings on record: HepG2 Attagene CIS-FACTORIAL EGR reporter mRNA; actives raise or lower the signal. The procedure, abridged: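 Activity is taken as induction or loss of reporter mRNA versus DMSO, fitted bidirectionally. Transcripts from cis-regulated reporter units in transiently transfected HepG2 were measured after 24 h by RT-PCR with capillary electrophoresis.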

The nature of assay [4]: ATG_M_19_CIS: Attagene CIS-FACTORIAL HepG2 Assay for M19 Transcription Factor (Internal Marker) (AID 2282939). The settings on record: HepG2 Attagene CIS-FACTORIAL M19 internal marker reporter; actives raise or lower the signal. A digest of the protocol:
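Internal marker readout, fitted in both directions against DMSO, from HepG2 cells carrying transfected cis-element reporter constructs; RT-PCR and capillary electrophoresis of reporter mRNA after 24 h exposure.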

The nature of assay [5]: ATG_ERE_CIS: Attagene CIS-FACTORIAL HepG2 Assay for Estrogen Response Element (ERE) (AID 2282940). Conditions: HepG2 ERE cis-reporter, Attagene RNA transcript; actives raise or lower the signal. The procedure, abridged: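 After 24 h compound treatment, RNA from transfected HepG2 cells was reverse-transcribed, reporter cDNA PCR-amplified, FAM-labelled, HpaI-cut and resolved by capillary electrophoresis. ERE-driven cis reporter transcripts reflect endogenous factors; gain or loss scored against DMSO.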

A short description of assay [6]: ATG_Ets_CIS: Attagene CIS-FACTORIAL HepG2 Assay for human Erythroblast Transformation Specific (ETS) (AID 2282941). The settings on record: HepG2 ETS cis-reporter transcription, actives raise or lower the signal. A digest of the protocol: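 Multiplexed reporter transcript profiling: HepG2, 24 h treatment, total RNA to cDNA, PCR, 6-FAM labelling, HpaI cut, capillary electrophoresis. Gain- or loss-of-signal fitted against DMSO.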

The target in assay [7] is Hepatocyte nuclear factor 3-beta (Homo sapiens) (UniProt Q9Y261). The assay can be described thus: ATG_FoxA2_CIS: Attagene CIS-FACTORIAL HepG2 Assay for human Forkhead box A2 (FOXA2) (AID 2282942). The settings on record: HepG2 cis-reporter transcription factor activity, 24 h; actives raise or lower the signal. The procedure, abridged:
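Reporter transcript induction is measured by fluorescence after capillary electrophoresis of RT-PCR products from HepG2 cells exposed 24 h. Cis-regulated reporter units report endogenous factor activity; curves fitted both directions against DMSO.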

The nature of assay [8]: ATG_FoxO_CIS: Attagene CIS-FACTORIAL HepG2 Assay for human Forkhead box O (FoxO) (AID 2282943). Conditions: HepG2 Attagene cis-reporter, FoxO element, mRNA; actives raise or lower the signal. The procedure, abridged:
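HepG2 cells transiently transfected with cis-element-driven reporter units report endogenous FoxO activity. After 24 h chemical exposure, reporter mRNA quantified by RT-PCR, fluorescent labeling, HpaI digestion and capillary electrophoresis; bidirectional fit versus DMSO.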

Assay [9] can be described thus: ATG_GATA_CIS: Attagene CIS-FACTORIAL HepG2 Assay for human GATA Binding Protein (AID 2282944). Conditions: HepG2 GATA cis-element reporter, Attagene multiplex mRNA; actives raise or lower the signal. The procedure, abridged:
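Reporter transcripts from a GATA cis-regulated unit, among multiplexed reporters in transfected HepG2 cells, were measured by RT-PCR with capillary electrophoresis after 24 h dosing. Induction or loss scored relative to DMSO.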

Assay [10] in a line: ATG_GLI_CIS: Attagene CIS-FACTORIAL HepG2 Assay for human Zinc Finger Protein GLI1 (AID 2282945). The settings on record: HepG2, Attagene cis-factorial reporter mRNA, GLI element; actives raise or lower the signal. The procedure, abridged:
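Transiently transfected HepG2 cells report endogenous transcription factor activity via cis-element-driven reporter units. After 24 h compound exposure, reporter mRNA was measured by RT-PCR with capillary electrophoresis; bidirectional fitting against DMSO baseline.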

A short description of assay [11]: ATG_GRE_CIS: Attagene CIS-FACTORIAL HepG2 Assay for human Glucocorticoid Response Elements (GRE) (AID 2282947). The settings on record: HepG2 GRE cis-reporter, Attagene multiplex mRNA; actives raise or lower the signal. The procedure, abridged:
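Read-out: fluorescent reporter-transcript fragments separated by capillary electrophoresis after RT-PCR. Transiently transfected HepG2 cells carrying cis-element-driven reporter units were dosed for 24 h; gain or loss of signal fitted against DMSO control.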

Assay [12] can be described thus: ATG_ISRE_CIS: Attagene CIS-FACTORIAL HepG2 Assay for human Interferon Regulatory Factor 1 (IRF1) binding to an Interferon-Stimulated Response Element (ISRE) (AID 2282948). Conditions: HepG2 ISRE cis-reporter (Attagene), mRNA transcription readout; actives raise or lower the signal. The procedure, abridged: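 Signal reflects induction or loss of ISRE-linked reporter mRNA in transiently transfected HepG2 cells after a 24 h treatment, detected by fluorescent RT-PCR fragments on capillary electrophoresis and normalised to DMSO.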

Assay [13] is described as follows: ATG_M_32_CIS: Attagene CIS-FACTORIAL HepG2 Assay for M32 Transcription Factor (Internal Marker) (AID 2282949).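 Also: background control marker of the multiplexed CIS panel rather than a real target.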 Conditions: HepG2 Attagene cis-factorial M32 reporter, mRNA; actives raise or lower the signal. A digest of the protocol: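 Transient MRTU transfection of HepG2; 24 h compound treatment; TriZol RNA, oligo(dT) RT, reporter PCR, 6-FAM primer extension, HpaI cut, CE. Gain/loss of signal vs DMSO.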

Assay [14] is described as follows: ATG_M_06_CIS: Attagene CIS-FACTORIAL HepG2 Assay for M06 Transcription Factor (Internal Marker) (AID 2282950). Conditions: HepG2 Attagene CIS-FACTORIAL M06 internal marker reporter; actives raise or lower the signal. The procedure, abridged:
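Serves as a background control readout. Transfected HepG2 exposed to compounds for 24 h, then reporter transcripts quantified by fluorescent RT-PCR and capillary electrophoresis. Both directions fitted against DMSO baseline.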

Assay [15] addresses Hepatocyte nuclear factor 6 (Homo sapiens) (UniProt Q9UBC0). The assay can be described thus: ATG_HNF6_CIS: Attagene CIS-FACTORIAL HepG2 Assay for human Hepatocyte Nuclear Factor 6 (HNF6) (AID 2282952). The settings on record: HepG2 Attagene cis-factorial HNF6 reporter transcription; actives raise or lower the signal. The procedure, abridged: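 Activity values derive from bidirectional fitting against DMSO of reporter mRNA levels, measured by capillary electrophoresis of labelled RT-PCR products from HepG2 cells exposed 24 h.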

Assay [16] has as its target Heat shock factor protein 1 (Homo sapiens) (UniProt Q00613). Put plainly: ATG_HSE_CIS: Attagene CIS-FACTORIAL HepG2 Assay for human Heat Shock Transcription Factor 1 (HSE) (AID 2282953). The settings on record: HepG2 HSE cis-reporter, Attagene RNA transcription; actives raise or lower the signal. A digest of the protocol: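 Endogenous transcription factor activity in transiently transfected HepG2, read as reporter mRNA by RT-PCR with fluorescent capillary electrophoresis after 24 h. Gain or loss of signal fitted versus DMSO baseline.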

Assay [17] in a line: ATG_MRE_CIS: Attagene CIS-FACTORIAL HepG2 Assay for human Metal Responsive Element (MRE) (AID 2282954). The settings on record: HepG2 MRE cis-reporter transcription, Attagene multiplex; actives raise or lower the signal. The procedure, abridged: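 RT-PCR/capillary electrophoresis readout of reporter mRNA, 24 h post-dosing, in HepG2 cells transfected with multiplexed cis-regulated reporter constructs. Gain or loss of signal fitted bidirectionally against DMSO baseline.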

The target in assay [18] is Hypoxia-inducible factor 1-alpha (Homo sapiens) (UniProt Q16665). The assay can be described thus: ATG_HIF1a_CIS: Attagene CIS-FACTORIAL HepG2 Assay for human Hypoxia Inducible Factor 1 (HIF1A) (AID 2282951). The settings on record: HepG2 Attagene cis-factorial HIF1a reporter transcription; actives raise or lower the signal. A digest of the protocol:
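Fluorescence intensity of capillary-separated, 6-FAM-labelled reporter amplicons gives mRNA induction in HepG2 cells carrying transfected cis-promoter reporter units; cells exposed 24 h, responses fitted up or down from DMSO.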

The target of assay [19] is Bile acid receptor (Homo sapiens) (UniProt Q96RI1). The assay can be described thus: ATG_IR1_CIS: Attagene CIS-FACTORIAL HepG2 Assay for human Nuclear Receptor Subfamily 1 Group H Member 4 (NR1H4), IR1 submotif (AID 2282946). The settings on record: IR1 reporter transcription, actives raise or lower the signal. The procedure, abridged: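 Fluorescence of capillary-separated, HpaI-digested RT-PCR reporter products gave IR1-element mRNA induction in HepG2 cells 24 h after dosing. Endogenous transcription factors drove the cis-regulated reporters; activity was fitted bidirectionally against DMSO.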

The source made the active and inactive calls. The calls were made as follows: active = hit-call score of the fitted dose curve at least 0.9, where 1 is the maximum; inactive = score below 0.9.

In general, AC50 refers to the midpoint of the concentration-response curve, whichever way the signal moves.

Sequence of Hepatocyte nuclear factor 6 (Homo sapiens) (Q9UBC0 whole entry, looked up): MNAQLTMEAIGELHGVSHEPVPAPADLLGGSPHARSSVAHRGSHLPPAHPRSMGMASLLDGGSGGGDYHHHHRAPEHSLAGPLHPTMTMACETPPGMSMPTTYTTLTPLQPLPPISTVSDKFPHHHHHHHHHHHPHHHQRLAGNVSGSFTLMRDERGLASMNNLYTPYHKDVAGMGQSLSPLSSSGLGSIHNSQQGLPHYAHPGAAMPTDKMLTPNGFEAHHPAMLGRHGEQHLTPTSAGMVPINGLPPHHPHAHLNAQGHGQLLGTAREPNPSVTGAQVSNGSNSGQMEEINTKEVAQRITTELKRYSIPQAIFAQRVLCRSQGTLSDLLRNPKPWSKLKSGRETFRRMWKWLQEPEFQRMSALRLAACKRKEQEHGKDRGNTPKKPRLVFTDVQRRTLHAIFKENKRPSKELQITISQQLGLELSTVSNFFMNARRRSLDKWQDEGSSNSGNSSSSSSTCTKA
Sequence of Heat shock factor protein 1 (Homo sapiens) (Q00613 whole entry, looked up): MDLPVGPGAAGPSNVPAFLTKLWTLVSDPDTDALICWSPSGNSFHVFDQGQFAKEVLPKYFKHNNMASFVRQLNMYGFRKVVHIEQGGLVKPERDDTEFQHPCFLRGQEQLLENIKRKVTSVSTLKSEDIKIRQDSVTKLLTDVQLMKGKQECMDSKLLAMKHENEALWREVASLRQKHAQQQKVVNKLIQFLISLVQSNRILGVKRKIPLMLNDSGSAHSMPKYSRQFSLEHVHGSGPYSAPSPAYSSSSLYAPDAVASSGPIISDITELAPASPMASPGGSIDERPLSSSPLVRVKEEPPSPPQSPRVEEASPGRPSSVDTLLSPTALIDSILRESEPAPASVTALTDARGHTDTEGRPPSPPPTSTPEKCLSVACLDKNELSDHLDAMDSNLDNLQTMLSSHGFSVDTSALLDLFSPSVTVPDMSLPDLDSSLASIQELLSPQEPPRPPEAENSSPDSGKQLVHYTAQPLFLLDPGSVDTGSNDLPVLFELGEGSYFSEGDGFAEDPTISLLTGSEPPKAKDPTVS
Sequence of Hypoxia-inducible factor 1-alpha (Homo sapiens) (Q16665 whole entry, looked up): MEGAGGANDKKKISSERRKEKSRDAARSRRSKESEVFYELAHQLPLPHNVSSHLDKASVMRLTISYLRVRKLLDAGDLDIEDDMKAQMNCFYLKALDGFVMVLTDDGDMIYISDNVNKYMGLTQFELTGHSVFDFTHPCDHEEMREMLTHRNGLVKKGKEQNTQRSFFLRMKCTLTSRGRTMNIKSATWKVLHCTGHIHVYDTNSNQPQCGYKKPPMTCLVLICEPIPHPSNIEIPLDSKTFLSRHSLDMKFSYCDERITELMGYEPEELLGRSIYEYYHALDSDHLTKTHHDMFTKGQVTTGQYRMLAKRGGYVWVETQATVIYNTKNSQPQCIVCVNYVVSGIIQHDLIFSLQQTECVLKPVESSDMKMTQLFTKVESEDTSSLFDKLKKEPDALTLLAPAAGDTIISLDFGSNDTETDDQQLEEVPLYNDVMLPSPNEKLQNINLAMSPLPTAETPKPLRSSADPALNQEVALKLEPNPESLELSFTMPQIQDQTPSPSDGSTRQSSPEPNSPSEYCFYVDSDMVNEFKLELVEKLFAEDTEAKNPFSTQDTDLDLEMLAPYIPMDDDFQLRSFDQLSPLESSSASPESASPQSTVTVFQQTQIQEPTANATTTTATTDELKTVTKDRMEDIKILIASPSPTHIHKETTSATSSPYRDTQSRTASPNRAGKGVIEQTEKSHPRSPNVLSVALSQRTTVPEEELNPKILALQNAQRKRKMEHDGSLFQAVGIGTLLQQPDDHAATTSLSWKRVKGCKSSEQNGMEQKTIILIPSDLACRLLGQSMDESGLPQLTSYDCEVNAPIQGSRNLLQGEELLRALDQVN
Sequence of Hepatocyte nuclear factor 3-beta (Homo sapiens) (Q9Y261 whole entry, looked up): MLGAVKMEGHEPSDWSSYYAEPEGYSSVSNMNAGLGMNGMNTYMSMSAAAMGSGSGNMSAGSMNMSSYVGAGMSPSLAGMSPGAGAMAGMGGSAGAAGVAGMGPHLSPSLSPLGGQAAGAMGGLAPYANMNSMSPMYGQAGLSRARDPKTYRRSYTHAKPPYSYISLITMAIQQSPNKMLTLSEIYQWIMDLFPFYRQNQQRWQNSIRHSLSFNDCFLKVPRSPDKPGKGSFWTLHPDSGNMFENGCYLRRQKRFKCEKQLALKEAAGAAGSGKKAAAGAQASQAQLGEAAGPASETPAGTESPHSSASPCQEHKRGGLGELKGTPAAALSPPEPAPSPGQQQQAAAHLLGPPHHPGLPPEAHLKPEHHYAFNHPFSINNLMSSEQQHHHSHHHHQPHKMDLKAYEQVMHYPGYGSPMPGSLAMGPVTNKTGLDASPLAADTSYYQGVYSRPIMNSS
Sequence of Bile acid receptor (Homo sapiens) (Q96RI1 whole entry, looked up): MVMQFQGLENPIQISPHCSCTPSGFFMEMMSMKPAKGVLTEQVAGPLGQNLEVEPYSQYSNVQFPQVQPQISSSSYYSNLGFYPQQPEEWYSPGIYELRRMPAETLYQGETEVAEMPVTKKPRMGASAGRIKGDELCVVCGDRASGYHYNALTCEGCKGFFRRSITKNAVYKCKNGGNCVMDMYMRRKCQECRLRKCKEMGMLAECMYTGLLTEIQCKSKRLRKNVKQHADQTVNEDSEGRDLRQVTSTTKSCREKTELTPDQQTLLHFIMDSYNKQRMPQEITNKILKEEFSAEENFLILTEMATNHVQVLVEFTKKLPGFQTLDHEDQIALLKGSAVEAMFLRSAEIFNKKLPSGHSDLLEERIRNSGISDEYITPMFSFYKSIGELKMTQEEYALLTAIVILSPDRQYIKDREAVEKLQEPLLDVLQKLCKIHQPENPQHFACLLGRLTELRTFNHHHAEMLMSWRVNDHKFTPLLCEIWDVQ

Turning to `O=C1CCCCCCCCCCC1`, the outcome in [1], in assay [2], in assay [3], in assay [4], in [5] and in assay [6] was inactive. Further, the compound was classed as inactive in assay [7], in assay [8], in [9], in assay [10], in assay [11] and in assay [12]. Further, the outcome in [13], in assay [14], in assay [15], in assay [16] and in assay [17] was inactive.
As to `CC1=CC(C)C(C=O)CC1` (stereo not given), the call in [2], in assay [3], in assay [4], in assay [6], in assay [7] and in [8] was inactive. In addition, the compound was called inactive in assay [9], in assay [10], in assay [11], in assay [12], in assay [13] and in assay [14]. For the same compound, the outcome in assay [18], in assay [15], in assay [16] and in [17] was inactive. In assay [5], the AC50 is 27.2 µM (active).
As to `CC(=O)CCC=C(C)C`, the outcome in [1], in [2], in assay [3], in assay [4], in assay [5] and in [6] was inactive. Besides, the call in [7], in [8], in assay [9], in assay [10], in [11] and in assay [12] was inactive. Moreover, the call in assay [13], in assay [14], in assay [18], in assay [15], in assay [16] and in [17] was inactive.
For `CC(C)=CCl`, the outcome in [2], in assay [3], in assay [5], in assay [6], in assay [7] and in [8] was inactive. For the same compound, the compound was called inactive in [9], in assay [10], in [19], in assay [11], in assay [12] and in assay [13]. The result in assay [14], in assay [18], in assay [15], in assay [16] and in [17] was inactive.
`Cc1noc(NS(=O)(=O)c2ccc(N)cc2)c1C`: the result in assay [1], in [2], in [3], in assay [4], in assay [5] and in assay [6] was inactive. The outcome in assay [7], in assay [9], in assay [10], in [19], in assay [12] and in assay [13] was inactive. Also, the compound was called inactive in assay [14], in assay [15], in assay [16] and in [17].
